Luc counter: counter-screen: inhibitors of Kinase-Glo firefly luciferase. Kinase-Glo luciferase, ATP luminescence, 8 min. Potency, µM (doses to about 38.3 µM), without a hit: top-dose activity change, negative = inhibition, hits mostly inhibitors. hit rate 0.28% among 200,000. AID 1379; also: potency is read from the fitted curve at half-maximal effect; % is scaled to controls: 0 for no effect and ±100 for the full control effect; nearly all actives have a fitted effect of over 60% in size
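Recombinant Kinase-Glo luciferase, 10 uM ATP (linear range), luciferin; imidazole pH 7.2 / KCl / MgCl2 / Tween / BSA buffer; 8 min RT; luminescence.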
LMNA splice mod: modulators of lamin A splicing. AID 1487. hit rate 0.01% among 200,000. HeLa LMNA splicing GFP/RFP minigene ratio, 48 h. Potency, µM (titrated, usually from 46.1 µM), for inactives: at the top dose ratio change, negative = inhibition, actives largely listed as inhibitors; active = well fitted inhibition curve with a large enough effect in the signal ratio, with a control signal flat, not every such curve was filed as active; inconclusive = small, poorly fitted or top-dose-only effect, or effect the other way, or a change in a side signal; the % refers to the signal ratio; also: potency is read from the fitted curve at half-maximal effect; % is scaled to controls: 0 for no effect and ±100 for the full control effect
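S3 HeLa cells stably expressing lamin A-EGFP splicing minigene plus DsRed2, 600 cells/well, 48 h compound exposure at 37C. Laser-scanning cytometry; analysed as GFP (500-530 nm)/RFP (575-640 nm) total intensity ratio; 0.5% DMSO vehicle.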
TCR act: activates T cell receptor signaling; 330,000 tested, under 10 active; AID 504894; primary human leukocytes, anti-CD3, IL-2 HTRF, 48 h; Potency, µM (top dose mostly 9.22 µM), without a hit: at the top dose activation of IL-2 secretion, hits mostly activators; also: % of control where 0% means no effect
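Using a-CD3 beads without co-stimulation, primary human leukocytes were exposed to compounds for 48 hr. An HTRF IL-2 kit measured the cytokine, with europium-to-d2 energy transfer producing emission at 665nm upon 320nm excitation.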
IMPase Li cell: membrane-permeable IMPase blocker, potentiated with lithium; Potency, µM (doses to about 59.4 µM), for inactives: at the highest dose activity, negative = IMPase inhibition, hits mostly inhibitors; AID 1457; CHO-M1 cells, IP1 TR-FRET (IP-One), carbachol + lithium; hit rate 0.35% among 210,000;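 also: IP1 builds up when IMPase is blocked and the TR-FRET signal falls; potency is read from the fitted curve at half-maximal effect; plate controls were basal vehicle for no effect and high inhibitor control for full effect; nearly all actives have a fitted effect of over 50% in size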
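CHO-M1, 2000 cells/well, 16–30 h culture; cpd + low Li+, 30 min 37C; lysis with d2-IP1/Eu-anti-IP1 Ab, 10 min RT; TR-FRET 665/620 ratio and 620 channel; AC50 via Hill.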
Starred values were filed as active, the others as inactive; ? = inconclusive; . = no result shown; [ ] = another dose, or the depositor's remark. Compounds with a hit are over-represented: about 0.34% of the library has one in this group of screens. Unless noted, calls follow the shape of the dose curve; as a rule, active = well fitted curve in the direction sought with a large enough effect; inconclusive = small, poorly fitted or top-dose-only effect, or another doubt; inactive = no such curve, though single readings can be large; an effect the other way counts as inactive or inconclusive.

SMILES	Luc counter	LMNA splice mod	TCR act	IMPase Li cell
CCOC(=O)c1ccc[n+](CC(=O)c2ccccc2)c1	-0.4%	-5.6%	6.6%[46.1 µM]	5.9%
O=C(Cn1cnc2c(cnn2-c2ccc(Cl)cc2)c1=O)NCCc1ccccc1	0.4%	?	-0.1%	12.6µM*
CCOC(=O)c1sc2nc(C)nc(NCc3ccc(Cl)cc3)c2c1C	.	.	-8.0%	.
Cn1cccc1/C=C1\Cc2ccccc2C1=O	11.2µM*	.	-1.5%	-10.1%
CCOC(=O)c1cnc2ccccc2c1Nc1cccc(C(=O)O)c1	3.3%	.	3.2%	7.94µM*
CC(=O)c1sc(NC(=O)c2cccnc2Cl)nc1C	-11.7%	?	6.6%	4.8%
COc1ccc(OC)c(N(CC(N)=O)S(=O)(=O)c2ccc(OC)c(OC)c2)c1	5.0%	-2.3%	-3.4%	24.4%[38.3 µM]
COc1ccc(CCNc2nc3ccccc3n3nnnc23)cc1OC	0.5%	-3.4%	-5.9%	10µM*
N#Cc1c(N)nc(SCC(=O)C23CC4CC(CC(C4)C2)C3)c(C#N)c1-c1ccc(Cl)cc1	0.6%	4.5%	0.8%	3.55µM*
CO[C@@H](CCO)C[C@H]1O[C@H](C(=O)OC(C)C)CC[C@@H]1C	0.2%	.	.	14.7%
COc1ccc(CCn2c(=N)c(C(=O)NCC3CCCO3)cc3c(=O)n4ccccc4nc32)cc1OC (stereo not drawn)	.	.	-5.0%	.
CCC(C)/C=C/C1=CC2=C(Cl)C(=O)C3(C)OC(=O)C(C(=O)C(C)C(C)O)C3C2=CO1 (stereo not drawn)	.	.	-4.5%	3.7%
COc1ccc(-c2cc(-c3ccc(OC)cc3)c(C#N)c(SC)n2)cc1	-1.0%	-11.3%	-2.3%[46.1 µM]	11.2µM*
Cc1cc2nc(SCC(=O)Nc3nonc3C)c3c(c2cc1C)CCCC3	4.0%	2.7%	.	6.31µM*
COc1ccc(S(=O)(=O)Nc2ccccc2OC)cc1C	4.8%	-10.1%	-2.9%	15.9%[38.3 µM]
Cc1ccc2nc(-c3ccc(NC(=O)CCS(=O)(=O)c4ccccc4)cc3)sc2c1	2.8%	-22.2%	-0.6%[46.1 µM]	12.6µM*
N#Cc1cc(-c2ccc(Cl)cc2)cnc1Sc1ccc(F)cc1	-8.4%	2.3%	-2.1%	25.1µM*
Cc1cccc2cc(C#N)c(SCC#N)nc12	0.1%	.	8.4%	14.1µM*
CCc1n[n+](CC(=O)c2ccccc2)c(N)s1	10µM*	7.2%[46 µM]	-4.0%	?
O=C(NCCCN1CCCCCC1)c1ccc2c(c1)sc1nc(-c3ccccc3)cn12	.	4.5%[46 µM]	.	.
COCc1cc(=O)[nH]c2cc(NC(=O)C(C)(C)CCl)c(C)cc12	3.3%	10.9%	-499.5%	1.8%[38.3 µM]
Cc1ccc(N(CC(=O)Nc2ccc(-c3nc4ccc(C)cc4s3)cc2)S(C)(=O)=O)cc1	-7.4%	-4.6%	5.2%	12.6µM*
CC(=O)Oc1ccc2c(=O)c(-c3nc4ccccc4s3)coc2c1	10µM*	-4.2%[9.22 µM]	-9.0%	-10.9%
COCC(=O)N1CCC(Oc2ccc(C(=O)N3CCCCC3COC)cc2)CC1 (stereo not drawn)	.	.	2.5%	.
Cc1cccc2cc(C#N)c(SCC(=O)NCc3cccs3)nc12	3.2%	-12.6%	-3.1%[46.1 µM]	7.94µM*
SMILES	Luc counter	LMNA splice mod	TCR act	IMPase Li cell
N#CCCn1c(=O)c(-c2cccc(C#N)c2)nc2cnc(Oc3cccc(Cl)c3)nc21	.	?	.	11.1%
COc1ccc(N2CC(NC(=O)COc3ccc(F)cc3)CC2=O)cc1OC (stereo not drawn)	.	8.4%[46 µM]	.	.
Cc1cccc2cc(C#N)c(SCC(=O)NCC3CCCO3)nc12 (stereo not drawn)	-0.7%	0.5%	4.5%[46.1 µM]	0.2%
O=C(/C=C\Nc1ccc2c(c1)OCO2)c1ccccn1	14.1µM*	3.9%	7.9%	3.8%[38.3 µM]
Cc1ccc(-c2nc(CCNC(=O)C(=O)Nc3ccc(C)c(Cl)c3)cs2)cc1	.	-1.4%[46 µM]	.	.
CCOc1ccc(C(=O)CC(=O)C(=O)NCCc2ccc(OC)c(OC)c2)cc1	-0.1%	-16.4%	-0.5%[46.1 µM]	-1.5%
N#Cc1cc(-c2ccccc2)cnc1Sc1ccc(Cl)cc1	3.1%	11.9%	-6.9%	0.7%[38.3 µM]
N#CCCn1c(=O)c(-c2ccc(Cl)cc2)nc2cnc(Oc3cccc(Cl)c3)nc21	-1.9%	.	.	11.2µM*
COc1ccc2nc(Nc3ccccc3OC)sc2c1	11.2µM*	.	-1.3%	13.3%
CN(C)C(=O)CNc1n[nH]c(=S)[nH]c1=O	.	.	7.3%	.
O=C(Cn1cnc2sc(-c3ccccc3)cc2c1=O)NCc1ccccc1	-2.0%	-16.7%	.	-21.8%[38.3 µM]
Cc1[nH]n(-c2ccc([N+](=O)[O-])cc2)c(=O)c1C=NCCN1CCN(C(=O)C(C)C)CC1	10µM*	.	0.8%	-6.4%
CC(=O)c1cc(C(=O)N2CCCC(C(=O)c3ccc(Cl)cc3)C2)cs1 (stereo not drawn)	.	.	-6.8%	.
Nc1c(C(=O)O)cnc2c(-c3ccc(Cl)cc3)cnn12	-17.1%	.	-15.4%	23.3%
COc1ccc(-n2c(SCC(=O)Nc3cc(C)on3)nc3c([nH]c4ccccc43)c2=O)cc1	.	.	-0.6%	5.01µM*
N#Cc1cnn2c(N)c(-c3ccc(Cl)cc3)cnc12	0.0%	?	-0.5%	11.2µM*
O=C1/C(=C/c2cccs2)Cc2ccccc21	.	-8.0%	-3.9%[46.1 µM]	.
CCCc1cc(=O)[nH]c(SCC(=O)c2cc(C)n(C(C)COC)c2C)n1 (stereo not drawn)	0.4%	14.1%	2.5%	2.1%[38.3 µM]
O=C(OCn1ncc(Br)c(Br)c1=O)c1c(F)cccc1F	11.3%	?	.	8.91µM*
COc1ccc(C(=O)N/N=C/c2ccc(SC)cc2)cc1	2.7%	-2.6%	-1.9%[46.1 µM]	2.9%
Cc1cc(=O)oc2cc(NC(=O)c3cc4ccccc4o3)ccc12	-7.2%	-6.0%	.	2µM*
CCN(CC)Cc1c(O)c(Cl)cc2c3c(c(=O)oc12)CCCC3	4.1%	7.5%[0.0737 µM]	3.5%	12.6µM*
O=C(Nc1ccccn1)c1ccc2c(c1)OCCO2	?	.	4.0%	-11.3%
CCOC(=O)c1cnc2ccc(C(=O)OC)cc2c1Nc1cccc(C(=O)O)c1	-0.8%	.	13.2%	8.7%
FB(F)F	.	.	.	-6.4%
Cc1cc(NC(=O)c2ccc3c(c2)OCCO3)ccc1NC(=O)c1ccco1	11.2µM*	.	1.9%	1.0%
COCC(=O)N1CCC2(CCCN(C(=O)Nc3cccc(F)c3)C2)CC1	1.2%	.	.	0.8%
O=C(O)c1ccc(S(=O)(=O)c2ccc3c(c2)C(=O)N(Cc2ccco2)C3=O)cc1	4.6%	0.8%	.	-5.5%[38.3 µM]

Assay outcomes deposited in PubChem by National Center for Advancing Translational Sciences (NCATS).
